# In PubChem BioAssay (Tox21):
# Values without a mark were called inactive. Inconclusive results are not listed. Entries that show only a call come without a potency. Activity calls are given as the source filed them. The call rests on the fitted dose curve; in most records, active means well fitted curve in the direction sought with a large enough effect in the repeat runs; inconclusive means weak or mixed curves; inactive means no such curve, though single readings can be large; an effect the other way counts as inactive or inconclusive.
# Columns and labels:
# [1] = qHTS RealTime-Glo MT Cell Viability Assay in HEK293 cells - 0 hour (AID 1224880); further: top concentration of the series differs between compounds; nearly all actives have a fitted effect of over 45% in size
# In short: (§1)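 qHTS format; HEK293 cells with NanoLuc/prosubstrate reagent, 37 C/5% CO2 for 5 h pre-dosing; compounds 23 nL in DMSO; luminescence at each time point reflects viable cells.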
# [2] = A CellTox Green Cytotoxicity Assay to monitor cytotoxicity in HEK293 cells - 32 hour (AID 1224881); further: nearly all actives have a fitted effect of over 40% in size
# In short: (§2)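 Each value comes from one timepoint of a single continuous run in which HEK293 cells with CellTox Green were exposed to compound for up to 40 h at 37 C, dye fluorescence rising with cell death.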
# [3] = A CellTox Green Cytotoxicity Assay to monitor cytotoxicity in HepG2 cells - 0 hour (AID 1224882); further: nearly all actives have a fitted effect of over 35% in size
# In short: (§3)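 Continuous culture of HepG2 cells with a membrane-impermeant DNA dye; rising fluorescence marks dead cells. Compound exposure lasted up to 40 h at 37 C, with reads every 8 h from 0 h.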
# [4] = A CellTox Green Cytotoxicity Assay to monitor cytotoxicity in HepG2 cells - 32 hour (AID 1224883); further: nearly all actives have a fitted effect of over 50% in size
# In short: as §3
# [5] = qHTS RealTime-Glo MT Cell Viability Assay in HepG2 cells - 16 hour (AID 1224885); further: nearly all actives have a fitted effect of over 50% in size
# In short: (§4)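 HepG2 suspension premixed with RealTime-Glo reagents is plated at 600 cells per well and left 5 h at 37 C/5% CO2. Compounds in DMSO then go in, and bioluminescence reflecting viable cell number is recorded over 40 h.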
# [6] = qHTS RealTime-Glo MT Cell Viability Assay in HEK293 cells - 24 hour (AID 1224886); further: nearly all actives have a fitted effect of over 50% in size; further: potency means the concentration at half of the fitted maximal effect; on activity change, negative = cytotoxicity: top concentration of the series differs between compounds
# In short: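 Reads taken at 0, 8, 16, 24, 32 and 40 h from the same wells. HEK293 cells (600/well) carried RealTime-Glo reagents from seeding, with compound added after a 5 h settle at 37 C.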
# [7] = qHTS RealTime-Glo MT Cell Viability Assay in HEK293 cells - 8 hour (AID 1224887); further: nearly all actives have a fitted effect of over 50% in size; further: potency means the concentration at half of the fitted maximal effect; on activity change, negative = cytotoxicity: top concentration of the series differs between compounds
# In short: as §1
# [8] = A CellTox Green Cytotoxicity Assay to monitor cytotoxicity in HEK293 cells - 16 hour (AID 1224888); further: nearly all actives have a fitted effect of over 35% in size
# In short: as §2
# [9] = qHTS RealTime-Glo MT Cell Viability Assay in HepG2 cells - 0 hour (AID 1224889); further: nearly all actives have a fitted effect of over 50% in size
# In short: as §4
# [10] = qHTS assay to identify small molecule antagonists of the estrogen receptor alpha (ER-alpha) signaling pathway using the BG1 cell line in the presence of 0.1 nM 17-beta-estradiol - cell viability counter screen (AID 1259241); further: nearly all actives have a fitted effect of over 40% in size
# In short: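 In this screen, hormone-deprived VM7Luc4E2 cells were seeded at 4,000 per well, dosed with compound and 0.1 nM estradiol final, and incubated 22 hr at 37C and 5% CO2; fluorogenic live-cell protease signal reported viability.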
# [11] = target: Estrogen receptor (Homo sapiens) (UniProt P03372); assay: qHTS assay to identify small molecule antagonists of the estrogen receptor alpha (ER-alpha) signaling pathway using the BG1 cell line in the presence of 0.1 nM 17-beta-estradiol (AID 1259244); further: nearly all actives have a fitted effect of over 50% in size
# Sequence of Estrogen receptor (Homo sapiens) (P03372 whole entry, looked up): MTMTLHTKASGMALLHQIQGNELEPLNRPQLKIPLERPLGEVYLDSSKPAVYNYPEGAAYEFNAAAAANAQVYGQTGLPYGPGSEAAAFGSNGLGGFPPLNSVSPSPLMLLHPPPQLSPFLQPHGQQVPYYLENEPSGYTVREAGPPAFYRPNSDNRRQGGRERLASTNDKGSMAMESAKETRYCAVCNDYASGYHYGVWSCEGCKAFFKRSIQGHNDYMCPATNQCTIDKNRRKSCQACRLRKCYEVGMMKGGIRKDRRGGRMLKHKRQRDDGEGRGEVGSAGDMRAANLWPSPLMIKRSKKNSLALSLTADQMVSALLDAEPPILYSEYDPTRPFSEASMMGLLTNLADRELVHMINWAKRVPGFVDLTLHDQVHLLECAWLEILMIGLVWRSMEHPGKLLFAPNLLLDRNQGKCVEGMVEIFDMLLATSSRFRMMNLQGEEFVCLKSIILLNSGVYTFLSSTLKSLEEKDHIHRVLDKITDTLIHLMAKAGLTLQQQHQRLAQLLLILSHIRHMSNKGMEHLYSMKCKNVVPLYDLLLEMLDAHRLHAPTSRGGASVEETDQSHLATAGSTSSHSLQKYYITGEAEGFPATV
# In short: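 Quantitative high-throughput screen in VM7Luc4E2 cells: compound plus 0.1 nM E2 (final), 22 h, 37C, 5% CO2; ONE-Glo added, 30 min room temperature, luminescence measured.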
# [12] = qHTS assay to identify small molecule HDAC inhibitors (AID 1259364); further: top concentration of the series differs between compounds; nearly all actives have a fitted effect of over 45% in size
# In short: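 Endogenous HDAC class I/II activity was measured in wild-type HCT-116 cells by HDAC-Glo luminescence after 2 h compound treatment.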
# [13] = qHTS assay to identify small molecule HDAC inhibitors - cell viability counter screen (AID 1259365)
# In short: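 Measured quantity is CellTiter-Glo luminescence from wild-type HCT-116 cells after compound incubation of 2hr at 37C, 5% CO2; reagent developed 30min at room temperature.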
# [14] = qHTS assay to identify small molecule agonists of the sonic hedgehog signaling (Shh) pathway - cell viability counter screen (AID 1259366); further: nearly all actives have a fitted effect of over 50% in size
# In short: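 In quantitative high-throughput format, 3T3 Gli1-Luc cells were exposed to compounds for 24hr and multiplexed for viability using CellTiter-Fluor, incubated 1hr at 37C before the fluorescence read.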
# [15] = qHTS assay to identify small molecule antagonists of the sonic hedgehog signaling (Shh) pathway - cell viability counter screen (AID 1259367); further: nearly all actives have a fitted effect of over 55% in size
# In short: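 NIH/3T3-derived Gli1-Luc reporter cells, 2,000/well, plated 4 hr before compound addition, then stimulated with conditioned medium for 24 hr at 37C. Viability measured in the same wells by CellTiter-Fluor fluorescence, reagent added at 23 hr for 1 hr.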
# [16] = A CellTox Green Cytotoxicity Assay to monitor cytotoxicity in HepG2 cells - 8 hour (AID 1224890); further: nearly all actives have a fitted effect of over 45% in size
# In short: as §3
# [17] = qHTS assay to identify small molecule antagonists of the androgen receptor (AR) signaling pathway using the MDA cell line in the presence of 0.5 nM R1881 - cell viability counter screen (AID 1259242); further: nearly all actives have a fitted effect of over 45% in size
# In short: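 Fluorescence from CellTiter-Fluor, which reports protease activity of live cells, was read 30 min after reagent addition to MDA-kb2 cells that had been incubated 16 hr with compound and 0.5 nM R1881.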
# [18] = A CellTox Green Cytotoxicity Assay to monitor cytotoxicity in HEK293 cells - 8 hour (AID 1224884); further: nearly all actives have a fitted effect of over 35% in size
# In short: as §2
# [19] = target: Androgen receptor (Homo sapiens) (UniProt P10275); assay: qHTS assay to identify small molecule antagonists of the androgen receptor (AR) signaling pathway using the MDA cell line in the presence of 0.5 nM R1881 (AID 1259243); further: nearly all actives have a fitted effect of over 50% in size; further: potency means the concentration at half of the fitted maximal effect
# Sequence of Androgen receptor (Homo sapiens) (P10275 whole entry, looked up): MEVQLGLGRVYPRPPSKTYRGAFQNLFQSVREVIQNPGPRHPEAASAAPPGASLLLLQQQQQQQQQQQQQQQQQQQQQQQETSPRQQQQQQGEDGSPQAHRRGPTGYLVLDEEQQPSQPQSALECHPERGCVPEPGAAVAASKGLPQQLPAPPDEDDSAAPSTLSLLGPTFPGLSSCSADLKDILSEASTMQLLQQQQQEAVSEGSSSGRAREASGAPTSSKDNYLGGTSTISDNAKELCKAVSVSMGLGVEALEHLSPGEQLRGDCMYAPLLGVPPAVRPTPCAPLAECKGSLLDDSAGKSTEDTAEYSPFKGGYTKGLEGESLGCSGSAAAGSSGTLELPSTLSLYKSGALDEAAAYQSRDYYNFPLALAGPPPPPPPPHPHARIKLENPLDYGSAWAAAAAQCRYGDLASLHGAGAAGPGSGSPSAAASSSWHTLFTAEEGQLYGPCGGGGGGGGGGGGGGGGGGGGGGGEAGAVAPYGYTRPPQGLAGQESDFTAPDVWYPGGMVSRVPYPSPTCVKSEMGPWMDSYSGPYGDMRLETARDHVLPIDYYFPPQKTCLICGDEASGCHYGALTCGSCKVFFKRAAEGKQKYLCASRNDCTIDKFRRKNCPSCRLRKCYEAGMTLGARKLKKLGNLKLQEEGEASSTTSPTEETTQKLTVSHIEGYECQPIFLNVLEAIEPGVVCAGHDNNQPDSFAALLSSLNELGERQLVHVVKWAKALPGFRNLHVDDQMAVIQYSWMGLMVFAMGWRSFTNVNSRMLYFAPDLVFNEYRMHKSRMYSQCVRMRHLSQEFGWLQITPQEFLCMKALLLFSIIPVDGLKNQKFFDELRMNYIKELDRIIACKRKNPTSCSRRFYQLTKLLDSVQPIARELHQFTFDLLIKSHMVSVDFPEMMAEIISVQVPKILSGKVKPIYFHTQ
# In short: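 Inhibition of R1881 (0.5 nM final) induced reporter signal was measured in human MDA-kb2 cells; note the MMTV promoter also responds to GR. Exposure lasted 16 hr at 37C.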
smiles,measurement,setting,value
Cc1c(I)c(=O)n(-c2ccccc2)n1C,Potency,[1],inactive
same,Potency,[2],inactive
same,outcome,[3],inactive
same,Potency,[4],inactive
same,outcome,[5],inactive
same,Potency,[6],inactive
same,Potency,[7],inactive
same,outcome,[8],inactive
same,Potency,[9],inactive
same,Potency,[10],inactive
same,Potency,[11],inactive
same,Potency,[12],inactive
same,outcome,[13],inactive
same,Potency,[14],inactive
same,Potency,[15],inactive
O=C(O)c1ccc(Cl)cc1Cl,Potency,[1],inactive
same,Potency,[2],inactive
same,outcome,[3],inactive
same,Potency,[4],inactive
same,outcome,[5],inactive
same,Potency,[6],inactive
same,Potency,[7],inactive
same,outcome,[8],inactive
same,outcome,[16],inactive
same,Potency,[10],inactive
same,outcome,[17],inactive
same,Potency,[11],inactive
same,Potency,[12],inactive
same,outcome,[13],inactive
same,Potency,[14],inactive
same,Potency,[15],inactive
O=C(O)Cc1ccc(Cl)cc1Cl,Potency,[1],inactive
same,Potency,[2],inactive
same,Potency,[18],inactive
same,outcome,[5],inactive
same,Potency,[6],inactive
same,outcome,[8],inactive
same,Potency,[10],inactive
same,Potency,[19],inactive
same,Potency,[11],inactive
same,Potency,[12],inactive
same,outcome,[13],inactive
same,Potency,[14],inactive
same,Potency,[15],inactive
CCCCCCCCSCC,Potency,[1],inactive
same,Potency,[2],inactive
same,outcome,[3],inactive
same,Potency,[4],inactive
same,outcome,[5],inactive
same,Potency,[6],inactive
same,Potency,[7],inactive
same,outcome,[8],inactive
same,outcome,[16],inactive
same,Potency,[10],inactive
same,outcome,[17],inactive
same,Potency,[11],inactive
same,Potency,[12],inactive
same,Potency,[14],inactive
same,Potency,[15],inactive
C=Cc1ccccn1,Potency,[1],inactive
same,Potency,[2],inactive
same,outcome,[3],inactive
same,Potency,[4],inactive
same,outcome,[5],inactive
same,Potency,[6],inactive
same,Potency,[7],inactive
same,outcome,[8],inactive
same,Potency,[9],inactive
same,outcome,[16],inactive
same,Potency,[10],inactive
same,Potency,[12],inactive
same,outcome,[13],inactive
same,Potency,[14],inactive
same,Potency,[15],inactive
COP(=O)(OC)OC(c1ccc(Cl)cc1)P(=O)(OC)OC (stereo unspecified),Potency,[1],inactive
same,Potency,[2],inactive
same,outcome,[3],inactive
same,Potency,[4],inactive
same,outcome,[5],inactive
same,Potency,[6],inactive
same,outcome,[8],inactive
same,Potency,[9],inactive
same,Potency,[10],inactive
same,outcome,[17],inactive
same,Potency,[11],inactive
same,Potency,[12],inactive
same,outcome,[13],inactive
same,Potency,[14],inactive
same,Potency,[15],inactive
CCOc1cc([N+](=O)[O-])c(OCC)cc1N1CCOCC1,Potency,[1],inactive
same,Potency,[2],inactive
same,outcome,[3],inactive
same,Potency,[4],inactive
same,outcome,[5],inactive
same,Potency,[6],15.5 µM (active)
same,Potency,[7],15.5 µM (active)
same,outcome,[8],inactive
same,outcome,[16],inactive
same,Potency,[11],inactive
same,Potency,[12],inactive
same,outcome,[13],inactive
same,Potency,[14],inactive
same,Potency,[15],inactive
O=C(O)c1cc(Cl)cc([N+](=O)[O-])c1Cl,Potency,[2],inactive
same,outcome,[3],inactive
same,Potency,[4],inactive
same,Potency,[18],inactive
same,outcome,[5],inactive
same,Potency,[6],inactive
same,Potency,[7],inactive
same,outcome,[8],inactive
same,Potency,[9],inactive
same,outcome,[16],inactive
same,Potency,[10],inactive
same,outcome,[17],inactive
same,Potency,[19],inactive
same,Potency,[11],inactive
same,Potency,[12],inactive
same,outcome,[13],inactive
same,Potency,[14],inactive
same,Potency,[15],inactive
COc1ccc(S(=O)(=O)N2c3ccc(Cl)cc3[C@@](O)(c3ccccc3Cl)[C@H]2C(=O)N2CCC[C@@H]2C(N)=O)cc1OC,Potency,[1],inactive
same,Potency,[2],inactive
same,outcome,[3],inactive
same,Potency,[4],inactive
same,outcome,[5],inactive
same,outcome,[8],inactive
same,Potency,[9],inactive
same,outcome,[16],inactive
same,Potency,[10],inactive
same,outcome,[17],inactive
same,Potency,[11],inactive
same,Potency,[12],inactive
same,outcome,[13],inactive
same,Potency,[14],inactive
same,Potency,[15],inactive
BrCc1cccc(Oc2ccccc2)c1,Potency,[1],inactive
same,Potency,[2],inactive
same,outcome,[3],inactive
same,Potency,[18],inactive
same,outcome,[5],inactive
same,Potency,[6],inactive
same,outcome,[8],inactive
same,Potency,[9],inactive
same,outcome,[16],inactive
same,Potency,[10],inactive
same,outcome,[17],inactive
same,Potency,[19],54.5 µM (active)
same,Potency,[12],inactive
same,outcome,[13],inactive
same,Potency,[14],inactive
same,Potency,[15],inactive
Cc1nc2n(c(=O)c1CCN1CCC(c3noc4cc(F)ccc34)CC1)CCC[C@H]2O,"activity change, negative = cytotoxicity",[1],7.51% [at 15.8 µM]
same,cytotoxicity increase,[2],6.5% [at 15.8 µM]
same,cytotoxicity,[3],-4% [at 15.8 µM]
same,cytotoxicity increase,[4],2.66% [at 15.8 µM]
same,"activity change, negative = cytotoxic",[5],-0.162% [at 15.8 µM]
same,Potency,[7],3.69 µM (active)
same,activity change,[8],1.32% [at 15.8 µM]
same,"activity change, negative = cytotoxicity",[9],2.14% [at 15.8 µM]
same,cytotoxicity increase,[16],-0.979% [at 15.8 µM]
same,"activity change, negative = cytotoxicity",[10],1.89% [at 19 µM]
same,"viability change, negative = cytotoxic",[17],9.15% [at 19 µM]
same,"activity change, negative = inhibition",[11],1.12% [at 19 µM]
same,"activity change, negative = inhibition",[12],-1.31% [at 19 µM]
same,"activity change, negative = cytotoxicity",[13],-0.155% [at 19 µM]
same,"viability change, negative = cytotoxic",[14],-0.31% [at 19 µM]
same,"viability change, negative = cytotoxic",[15],-0.26% [at 19 µM]
CC(=O)NCc1c(I)c(NC(C)=O)c(I)c(C(=O)O)c1I,Potency,[1],inactive
same,Potency,[2],inactive
same,Potency,[18],inactive
same,outcome,[5],inactive
same,Potency,[6],inactive
same,Potency,[7],inactive
same,outcome,[8],inactive
same,Potency,[9],inactive
same,Potency,[10],inactive
same,outcome,[17],inactive
same,Potency,[19],inactive
same,Potency,[11],inactive
same,Potency,[12],inactive
same,Potency,[14],inactive
same,Potency,[15],inactive
CC(C)(C)OC(=O)c1ccc(O)cc1,Potency,[1],inactive
same,Potency,[2],inactive
same,outcome,[3],inactive
same,Potency,[18],inactive
same,outcome,[5],inactive
same,Potency,[6],inactive
same,Potency,[7],inactive
same,outcome,[8],inactive
same,Potency,[9],inactive
same,outcome,[16],inactive
same,Potency,[10],inactive
same,outcome,[17],inactive
same,Potency,[14],inactive
same,Potency,[15],inactive
CC(C)CCCC(C)(C)O,Potency,[2],inactive
same,outcome,[3],inactive
same,Potency,[4],inactive
same,Potency,[18],inactive
same,outcome,[5],inactive
same,Potency,[6],inactive
same,Potency,[7],inactive
same,outcome,[8],inactive
same,Potency,[9],inactive
same,outcome,[16],inactive
same,Potency,[10],inactive
same,outcome,[17],inactive
same,Potency,[11],inactive
same,Potency,[12],inactive
same,outcome,[13],inactive
same,Potency,[14],inactive
same,Potency,[15],inactive
CCCCOCCOC(=O)COc1nc(Cl)c(Cl)cc1Cl,Potency,[1],inactive
same,Potency,[2],inactive
same,outcome,[3],inactive
same,Potency,[4],inactive
same,outcome,[5],inactive
same,Potency,[6],inactive
same,outcome,[8],inactive
same,outcome,[16],inactive
same,Potency,[10],inactive
same,outcome,[17],inactive
same,Potency,[11],inactive
same,Potency,[12],inactive
same,outcome,[13],inactive
same,Potency,[14],inactive
same,Potency,[15],inactive
C=C(C)C(=O)OCC(C)(C)COC(=O)C(=C)C,Potency,[2],inactive
same,outcome,[3],inactive
same,Potency,[4],inactive
same,Potency,[18],inactive
same,outcome,[5],inactive
same,Potency,[6],inactive
same,Potency,[7],inactive
same,outcome,[8],inactive
same,Potency,[9],inactive
same,outcome,[16],inactive
same,Potency,[10],inactive
same,outcome,[17],inactive
same,Potency,[11],inactive
same,Potency,[12],inactive
same,outcome,[13],inactive
same,Potency,[14],inactive
same,Potency,[15],inactive
